In the supplement of paper PMC9694430:

Columns and labels:
Assay in all cases: thermal shift delta Tm vs DMSO control; higher = stronger stabilization (binding)
Conditions in all cases: 12.5 µM; protein concentration 2 µM
[1] = system: LOC_OS01G57100-cb003
How it was run: (§1)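 Compounds dissolved in DMSO were added to purified rice kinase domain constructs, which had been expressed in E. coli, for differential scanning fluorimetry. Each well held 19.5 μl of 2 μM kinase in 100 mM potassium phosphate pH 7.5, 150 mM NaCl, 10% glycerol and 5 × SYPRO Orange. Fluorescence was followed from 25°C to 95°C at a rate of 0.05°C/s. Shifts in Boltzmann-fitted melting temperature are triplicate means relative to DMSO-only protein.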

[2] = system: LOC_OS01G60330-cb001
How it was run: as §1

[3] = system: LOC_OS01G60700-cb002
How it was run: as §1

[4] = system: LOC_OS01G63280-cb003
How it was run: as §1

[5] = system: LOC_OS01G67340-cb003
How it was run: as §1

[6] = system: LOC_OS01G70970-cb002
How it was run: as §1

[7] = system: LOC_OS02G07810-cb001
How it was run: as §1

[8] = system: LOC_OS02G08530-cb003
How it was run: as §1

[9] = system: LOC_OS02G14120-cb001
How it was run: as §1

[10] = system: LOC_OS02G17970-cb001
How it was run: as §1

| Compound | thermal shift delta Tm [1] | thermal shift delta Tm [2] | thermal shift delta Tm [3] | thermal shift delta Tm [4] | thermal shift delta Tm [5] | thermal shift delta Tm [6] | thermal shift delta Tm [7] | thermal shift delta Tm [8] | thermal shift delta Tm [9] | thermal shift delta Tm [10] |
| --- | --- | --- | --- | --- | --- | --- | --- | --- | --- | --- |
| Cc1ccc(CNc2ncnc3ccc(-c4ccc(CO)o4)cc23)o1 | 1.69 °C | 0.84 °C | 0.78 °C | 0.26 °C | -0.04 °C | 0.37 °C | 0.27 °C | 1.61 °C | 3.01 °C | 1.11 °C |
| S=C(NCc1ccc2c(c1)OCO2)N1CCN(c2ncnc3c2oc2ccccc23)CC1 [Amuvatinib (MP-470)] | 1.62 °C | 1.4 °C | 1.01 °C | 0.5 °C | 0.84 °C | 0.42 °C | 1.04 °C | 1.09 °C | 0.42 °C | 1.14 °C |
| CC(=O)Nc1nc(C)c(-c2ccc(Cl)c(S(=O)(=O)NCCO)c2)s1 | 1.34 °C | 1.21 °C | 0.76 °C | 0.53 °C | 0.18 °C | 0.09 °C | 1.61 °C | 0.77 °C | 1.19 °C | 0.97 °C |
| CN1CCC(COc2cnc(-c3cccc(Cn4nc(-c5cccc(C#N)c5)ccc4=O)c3)nc2)CC1 | 0.71 °C | 0.27 °C | 0.62 °C | -0.13 °C | -0.02 °C | 0.15 °C | 0.34 °C | 0.12 °C | 0.1 °C | 0.24 °C |
| CCn1nc(C2CCN(C(=O)CCO)CC2)nc1-c1cnc(N)c(-c2nnc(C(C)(C)C)o2)n1 | 0.59 °C | 0.91 °C | 1.19 °C | 1.82 °C | 1.55 °C | 1.96 °C | 1.55 °C | 2.73 °C | 5.17 °C | 1.34 °C |
| COc1ncc(-c2cc(-c3ncc(CN4C[C@@H](C)O[C@@H](C)C4)o3)c3cn[nH]c3c2)cc1NS(C)(=O)=O | 1.25 °C | 1.42 °C | 1.12 °C | 0.17 °C | 1.4 °C | 0.12 °C | 0.69 °C | 0.78 °C | -0.2 °C | 0.21 °C |
| Cc1cc(C)c(/C=C2\C(=O)Nc3ccccc32)[nH]1 [Semaxanib (SU5416)] | 1.1 °C | 6.76 °C | 1.12 °C | 0.7 °C | 2.32 °C | 2.72 °C | 1.03 °C | 3.63 °C | 3.06 °C | 1.09 °C |
| CO[C@@H](C(=O)N1Cc2[nH]nc(NC(=O)c3ccc(N4CCN(C)CC4)cc3)c2C1)c1ccccc1 | 0.28 °C | 1.12 °C | 0.4 °C | 0.57 °C | -0.26 °C | 1.38 °C | 0.65 °C | 0.25 °C | 9.66 °C | 0.37 °C |
| C[C@@H]1CN(C(=O)c2ccc(NC(=O)c3cc(O[C@H](C)c4c(Cl)ccc(F)c4Cl)c(N)nn3)cc2)C[C@H](C)N1 [Ensartinib (X-396)] | 4.79 °C | -0.22 °C | 0.66 °C | -0.05 °C | 7.25 °C | 0.84 °C | 0.09 °C | 2.29 °C | 12 °C | 0.57 °C |
| Cn1cnc2c(F)c(Nc3ccc(Br)cc3Cl)c(C(=O)NOCCO)cc21 [Selumetinib (AZD6244)] | 0.72 °C | 0.77 °C | 1.13 °C | -0.08 °C | -0.85 °C | 0.48 °C | 0.62 °C | 0.39 °C | 0.1 °C | 0.19 °C |
| CNC(=O)c1ccc(Nc2ncc(C(F)(F)F)c(NCc3nccnc3N(C)S(C)(=O)=O)n2)cc1 | 0.61 °C | 2.42 °C | 1.41 °C | 0.96 °C | 1.45 °C | 7.62 °C | 0.24 °C | 2.72 °C | 6.02 °C | 0.65 °C |
| COc1ccc(CCNCc2ccc(OCc3ccc(Cl)nc3)c(OC)c2)cc1OC | 1.03 °C | 0.8 °C | 0.19 °C | -0.28 °C | 0.24 °C | 0.23 °C | 0.28 °C | 0.56 °C | 0.14 °C | 0.22 °C |
| COc1ccc(-c2cc3c(C)nc(N)nc3n([C@H]3CC[C@H](OCCO)CC3)c2=O)cn1 | 2.79 °C | 0.98 °C | 0.9 °C | 0.37 °C | 0.23 °C | 0.14 °C | 1.27 °C | 1.09 °C | 1.12 °C | 0.63 °C |
| CCN(CC)CCCC(C)Nc1nc(C)cc(Nc2ccc3nc(C)cc(N)c3c2)n1 (stereo not given) | 1.43 °C | 0.65 °C | 0.91 °C | 0.28 °C | 0.08 °C | 0.16 °C | -0.06 °C | 0.57 °C | 0.93 °C | 0.8 °C |
| Cc1cccc(Nc2nc(NC3CCCCC3N)ncc2C(N)=O)c1 (stereo not given) | 2.09 °C | 1.38 °C | 1.44 °C | 0.64 °C | 2.38 °C | 2.39 °C | -0.08 °C | 4.25 °C | 4.75 °C | 0.86 °C |
| Cn1c(=O)c(F)c(Nc2ccc(I)cc2F)c2c(=O)n(C[C@@H](O)CO)cnc21 | 3.09 °C | 1.03 °C | 1.02 °C | 0.11 °C | 0.29 °C | 0.22 °C | 1.5 °C | 0.9 °C | 0.98 °C | 1.05 °C |
| N#Cc1ccc(-c2c(-c3ncn[nH]3)sc(N3CCOCC3)c2C#N)c(F)c1 | 0.86 °C | 1.05 °C | 1.22 °C | 0.44 °C | 0.56 °C | 0.2 °C | 0.75 °C | 0.69 °C | 1.41 °C | 1.24 °C |
